Reference: PubChem BioAssay (Tox21)
Records with an inconclusive call do not appear. Calls of active or inactive are those of the source. Unless noted, calls follow the shape of the dose curve; as a rule, active = well fitted curve in the direction sought with a large enough effect in the repeat runs; inconclusive = weak or mixed curves; inactive = no such curve, though single readings can be large; an effect the other way counts as inactive or inconclusive.

Legend:
[1] = qHTS assay to identify small molecule antagonists of the glucocorticoid receptor (GR) signaling pathway - cell viability counter screen (AID 720693); also: nearly all actives have a fitted effect of over 55% in size
[2] = qHTS assay for identifying genotoxic compounds that show differential cytotoxicity against isogenic chicken DT40 cell lines with known DNA damage response pathways - wild type cell line (AID 743012); also: nearly all actives have a fitted effect of over 60% in size
Procedure, shortened: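 CellTiter-Glo luminescence readout of viability in wild type DT40 cells after 40 h compound exposure at 37 C/5% CO2; 300 cells/well; reagent incubated 30 min at room temperature before reading.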

[3] = qHTS assay for identifying genotoxic compounds that show differential cytotoxicity against isogenic chicken DT40 cell lines with known DNA damage response pathways - Rev3 mutant cell line (AID 743014); also: nearly all actives have a fitted effect of over 55% in size
[4] = qHTS assay for identifying genotoxic compounds that show differential cytotoxicity against isogenic chicken DT40 cell lines with known DNA damage response pathways - Rad54/Ku70 mutant cell line (AID 743015); also: nearly all actives have a fitted effect of over 60% in size
[5] = qHTS assay to identify small molecule antagonists of the androgen receptor (AR) signaling pathway - cell viability counter screen (AID 743033; also: nearly all actives have a fitted effect of over 45% in size)
[6] = qHTS assay to identify small molecule antagonists of the androgen receptor (AR) signaling pathway using the MDA cell line - cell viability counter screen (AID 743041; also: nearly all actives have a fitted effect of over 45% in size)
Procedure, shortened: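 Viability read by CellTiter-Fluor fluorescence in the same wells as the antagonist screen, added after 15.5 h of a 16 h, 37C exposure. Human breast carcinoma MDA-kb2 AR-luc cells, compounds co-dosed with agonist R1881.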

[7] = qHTS assay to identify small molecule antagonists of the thyroid receptor (TR) signaling pathway - cell viability counter screen (AID 743064); also: nearly all actives have a fitted effect of over 50% in size
Procedure, shortened: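 In rat pituitary GH3.TRE-Luc reporter cells co-exposed to compound and 1 nM T3 for 23.5 h, cytotoxicity was assessed with CellTiter-Fluor in the same wells, read by fluorescence.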

[8] = qHTS assay to identify small molecule antagonists of the thyroid receptor (TR) signaling pathway (AID 743065); also: series mostly up to about 70 µM; nearly all actives have a fitted effect of over 55% in size
Procedure, shortened: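 Antagonism measured as loss of luciferase signal in GH3 cells stably carrying a TRE-luciferase reporter, co-treated with compound and T3 (1 nM final) for 23.5 h at 37 C. Viability was read in the same well by CellTiter-Fluor.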

[9] = system: thyroid hormone receptor (rat, GH3 cells); assay: qHTS assay to identify small molecule agonists of the thyroid receptor (TR) signaling pathway (AID 743066; calls by dose curve)
[10] = target: Estrogen receptor (Homo sapiens) (UniProt P03372); assay: qHTS assay to identify small molecule antagonists of the estrogen receptor alpha (ER-alpha) signaling pathway (AID 743069; active = well fitted curve in the direction sought with a large enough effect in the signal ratio in the repeat runs, not every such curve was filed as active; the % refers to the signal ratio)
Procedure, shortened: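 Antagonist mode: compounds in DMSO were co-added with 17beta-estradiol to ER-alpha-bla HEK293 cells (2% charcoal-stripped serum) and left 18 h at 37C. Reporter inhibition was measured as FRET fluorescence after 2 h LiveBLAzer substrate at room temperature.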

[11] = qHTS assay to identify small molecule antagonists of the estrogen receptor alpha (ER-alpha) signaling pathway - cell viability counter screen (AID 743074; calls by dose curve;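 also: HEK293 cells carrying ER-alpha-UAS-bla reporter stimulated with 17beta-estradiol; nearly all actives have a fitted effect of over 45% in size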)
[12] = target: Estrogen receptor (Homo sapiens) (UniProt P03372); assay: qHTS assay to identify small molecule agonists of the estrogen receptor alpha (ER-alpha) signaling pathway (AID 743075; calls by dose curve;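 also: HEK293 GripTite cells with ER-alpha and UAS-driven beta-lactamase reporter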)
[13] = target: Estrogen receptor (Homo sapiens) (UniProt P03372); assay: qHTS assay to identify small molecule agonists of the estrogen receptor alpha (ER-alpha) signaling pathway using the BG1 cell line (AID 743079); also: nearly all actives have a fitted effect of over 20% in size
[14] = qHTS assay to identify small molecule antagonists of the estrogen receptor alpha (ER-alpha) signaling pathway using the BG1 cell line (AID 743080; calls by dose curve;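 also: BG1 cells stimulated with 17beta-estradiol alongside compound; series mostly up to about 70 µM; nearly all actives have a fitted effect of over 25% in size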)
Procedure, shortened: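 Luminescence from a 4×ERE-luciferase reporter in BG1-Luc-4E2 cells served as read-out. Cells, pre-cultured 5 days in stripped-serum phenol-red-free medium, were exposed to compound with 17beta-estradiol co-stimulation for 21.5 h at 37 C.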

[15] = qHTS assay to identify small molecule antagonists of the estrogen receptor alpha (ER-alpha) signaling pathway using the BG1 cell line - cell viability counter screen (AID 743081);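 also: compound given together with 17beta-estradiol as the ER stimulus; series mostly up to about 70 µM; nearly all actives have a fitted effect of over 45% in size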
Aromatase (Homo sapiens) = Aromatase (Homo sapiens) (UniProt P11511); assay: qHTS assay to identify aromatase inhibitors (AID 743083); also: series mostly up to about 70 µM; nearly all actives have a fitted effect of over 55% in size
[16] = qHTS assay to identify aromatase inhibitors - cell viability counter screen (AID 743084)
[17] = target: Androgen receptor (Homo sapiens) (UniProt P10275); assay: qHTS assay to identify small molecule antagonists of the androgen receptor (AR) signaling pathway (AID 743035; active = well fitted inhibition curve with a large enough effect in the signal ratio in the repeat runs, not every such curve was filed as active; the % refers to the signal ratio)
Procedure, shortened: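 AR-bla HEK293 reporter cells; 4 h settle at 37C/5% CO2; compound + R1881 agonist, 16 h at 37C; LiveBLAzer B/G FRET substrate 2 h RT; fluorescence intensity read. qHTS format.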

[18] = target: Androgen receptor (Homo sapiens) (UniProt P10275); assay: qHTS assay to identify small molecule agonists of the androgen receptor (AR) signaling pathway using the MDA cell line (AID 743040; also: nearly all actives have a fitted effect of over 20% in size)
Procedure, shortened: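 Luciferase agonist assay: 16 h compound exposure at 37C without CO2 in MDA-kb2 AR-luc cells, whose MMTV promoter responds to both AR and GR. Luminescence measured after 30 min room-temperature incubation with ONE-Glo.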

[19] = target: Androgen receptor (Homo sapiens) (UniProt P10275); assay: qHTS assay to identify small molecule agonists of the androgen receptor (AR) signaling pathway (AID 743036; active = well fitted activation curve with a large enough effect in the signal ratio in the repeat runs, with a control signal flat, not every such curve was filed as active; the % refers to the signal ratio)
Procedure, shortened: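 Cell-based FRET reporter assay: HEK293 line with a UAS-beta-lactamase construct, compounds added in DMSO, 16 h exposure at 37C, then 2 h substrate step at room temperature and fluorescence intensity read.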

Measured: Potency

Chain of Androgen receptor (Homo sapiens) (P10275 whole entry, looked up): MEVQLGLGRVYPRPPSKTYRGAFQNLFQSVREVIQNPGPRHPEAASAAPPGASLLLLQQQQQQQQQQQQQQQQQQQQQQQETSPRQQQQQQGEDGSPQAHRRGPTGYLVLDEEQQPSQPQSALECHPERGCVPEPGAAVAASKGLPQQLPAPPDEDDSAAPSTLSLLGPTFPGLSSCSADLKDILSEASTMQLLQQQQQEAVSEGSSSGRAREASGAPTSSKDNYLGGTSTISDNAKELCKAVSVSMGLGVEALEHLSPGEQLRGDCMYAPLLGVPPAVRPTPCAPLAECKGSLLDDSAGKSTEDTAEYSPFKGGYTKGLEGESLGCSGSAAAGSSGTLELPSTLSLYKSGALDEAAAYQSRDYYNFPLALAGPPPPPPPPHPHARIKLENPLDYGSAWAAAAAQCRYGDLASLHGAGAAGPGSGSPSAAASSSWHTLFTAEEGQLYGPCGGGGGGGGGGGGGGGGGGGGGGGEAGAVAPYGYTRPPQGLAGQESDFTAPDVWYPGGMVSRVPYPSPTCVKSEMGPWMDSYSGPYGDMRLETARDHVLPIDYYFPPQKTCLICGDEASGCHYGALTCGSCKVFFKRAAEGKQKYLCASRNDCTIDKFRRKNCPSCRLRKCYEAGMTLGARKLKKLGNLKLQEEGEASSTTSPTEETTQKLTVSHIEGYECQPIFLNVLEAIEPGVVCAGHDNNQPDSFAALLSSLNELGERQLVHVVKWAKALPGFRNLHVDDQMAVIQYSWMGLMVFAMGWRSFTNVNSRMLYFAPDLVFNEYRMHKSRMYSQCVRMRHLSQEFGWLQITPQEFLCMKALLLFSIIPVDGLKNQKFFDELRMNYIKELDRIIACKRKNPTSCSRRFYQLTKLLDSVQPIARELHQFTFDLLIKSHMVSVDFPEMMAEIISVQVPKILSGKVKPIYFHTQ
Chain of Estrogen receptor (Homo sapiens) (P03372 whole entry, looked up): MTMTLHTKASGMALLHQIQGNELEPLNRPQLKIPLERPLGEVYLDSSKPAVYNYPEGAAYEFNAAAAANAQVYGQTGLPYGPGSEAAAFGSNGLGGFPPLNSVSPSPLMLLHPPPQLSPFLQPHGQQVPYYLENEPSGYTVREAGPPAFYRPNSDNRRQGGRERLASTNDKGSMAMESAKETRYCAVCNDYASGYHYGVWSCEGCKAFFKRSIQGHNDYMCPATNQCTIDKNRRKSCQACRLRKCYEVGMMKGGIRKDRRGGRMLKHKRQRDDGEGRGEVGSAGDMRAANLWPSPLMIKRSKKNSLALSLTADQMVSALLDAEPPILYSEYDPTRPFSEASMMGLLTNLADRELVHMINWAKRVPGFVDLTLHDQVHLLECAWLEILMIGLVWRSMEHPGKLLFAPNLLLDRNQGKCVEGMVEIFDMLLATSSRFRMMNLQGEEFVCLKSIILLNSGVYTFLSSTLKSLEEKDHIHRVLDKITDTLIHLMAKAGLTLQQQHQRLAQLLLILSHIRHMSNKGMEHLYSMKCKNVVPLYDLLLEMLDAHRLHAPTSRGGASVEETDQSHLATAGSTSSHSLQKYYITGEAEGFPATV
Chain of Aromatase (Homo sapiens) (P11511 whole entry, looked up): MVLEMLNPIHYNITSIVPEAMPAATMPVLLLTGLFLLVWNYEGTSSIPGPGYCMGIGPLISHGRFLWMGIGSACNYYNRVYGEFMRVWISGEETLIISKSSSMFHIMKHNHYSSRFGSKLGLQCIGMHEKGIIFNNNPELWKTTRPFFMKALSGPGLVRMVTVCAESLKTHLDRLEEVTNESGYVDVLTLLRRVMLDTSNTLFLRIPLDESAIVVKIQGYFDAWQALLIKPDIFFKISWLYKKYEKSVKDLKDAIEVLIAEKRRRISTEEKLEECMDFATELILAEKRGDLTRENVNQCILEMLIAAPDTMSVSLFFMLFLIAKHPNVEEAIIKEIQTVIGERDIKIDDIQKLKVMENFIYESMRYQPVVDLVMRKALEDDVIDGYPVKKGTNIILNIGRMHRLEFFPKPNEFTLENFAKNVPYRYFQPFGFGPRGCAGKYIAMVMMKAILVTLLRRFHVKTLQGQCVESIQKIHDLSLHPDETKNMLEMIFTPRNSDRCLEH

CC1c2ccccc2CN1NC(=O)c1ccc(Cl)c(S(N)(=O)=O)c1 (configuration not stated)
inactive: [1] | [2] | [3] | [4] | [5] | [6] | [7] | [8] | [9] | [10] | [11] | [12] | [13] | [14] | [15] | Aromatase (Homo sapiens)

CO[C@@]1(NC(=O)Cc2cccs2)C(=O)N2C(C(=O)O)=C(COC(N)=O)CS[C@@H]21
inactive: [1] | [2] | [3] | [4] | [5] | [6] | [7] | [8] | [9] | [10] | [11] | [12] | [13] | [14] | [15] | Aromatase (Homo sapiens) | [16]

Cc1c(C(=O)c2c[nH]n(C)c2=O)ccc(S(C)(=O)=O)c1C1=NOCC1
inactive: [1] | [2] | [3] | [4] | [5] | [17] | [18] | [6] | [7] | [8] | [9] | [11] | [12] | [13] | [14] | [15] | Aromatase (Homo sapiens) | [16]

C=CCCCC
inactive: [1] | [2] | [3] | [4] | [5] | [6] | [7] | [8] | [9] | [10] | [11] | [12] | [14] | [15] | Aromatase (Homo sapiens) | [16]

CCCCOCCOC(=O)COc1ccc(Cl)cc1Cl
inactive: [1] | [2] | [3] | [4] | [5] | [6] | [7] | [8] | [9] | [10] | [11] | [12] | [14] | [15] | Aromatase (Homo sapiens) | [16]

COC(=O)c1cccc(Cl)c1
inactive: [1] | [2] | [3] | [4] | [5] | [6] | [7] | [8] | [9] | [10] | [11] | [12] | [13] | [14] | [15] | Aromatase (Homo sapiens) | [16]

CN(C)CCOC(=O)C(c1ccccc1)C1(O)CCCC1 (configuration not stated)
inactive: [1] | [2] | [3] | [4] | [5] | [6] | [7] | [8] | [9] | [10] | [11] | [12] | [13] | [14] | [15] | Aromatase (Homo sapiens) | [16]

CC(CO)(CO)CO
inactive: [1] | [2] | [3] | [4] | [5] | [6] | [7] | [8] | [9] | [10] | [11] | [12] | [14] | [15] | Aromatase (Homo sapiens) | [16]

Cc1c(Cl)cccc1Cl
inactive: [1] | [2] | [3] | [4] | [5] | [6] | [7] | [8] | [9] | [10] | [11] | [12] | [13] | [14] | [15] | Aromatase (Homo sapiens) | [16]

CCCCCCCCCCCCCCCCCC#N
inactive: [1] | [2] | [3] | [4] | [5] | [6] | [7] | [8] | [9] | [10] | [11] | [12] | [13] | [14] | Aromatase (Homo sapiens) | [16]

NCCOCCN
inactive: [1] | [2] | [3] | [4] | [5] | [6] | [7] | [8] | [9] | [10] | [11] | [12] | [13] | [14] | [15] | Aromatase (Homo sapiens) | [16]

CCCCCCCCCCCCCCC(=O)NC(CO)CCCCCCCCCCCCCC (configuration not stated)
inactive: [1] | [2] | [3] | [4] | [5] | [6] | [7] | [8] | [9] | [10] | [11] | [12] | [13] | [14] | [15] | Aromatase (Homo sapiens) | [16]

CCCCC1CCC(O)CC1 (configuration not stated)
inactive: [1] | [2] | [3] | [4] | [5] | [17] | [19] | [18] | [6] | [7] | [8] | [9] | [11] | [15] | Aromatase (Homo sapiens) | [16]

CC(C)CO
inactive: [1] | [2] | [3] | [4] | [5] | [6] | [7] | [8] | [9] | [10] | [11] | [12] | [13] | [14] | [15] | Aromatase (Homo sapiens)

CCCCCCCCCOC(=O)c1ccccc1C(=O)OCCCCCCCCC
inactive: [1] | [2] | [3] | [4] | [5] | [19] | [18] | [6] | [7] | [8] | [9] | [10] | [11] | [12] | [13] | [14] | [15] | Aromatase (Homo sapiens) | [16]

C=CC/C=C/C
inactive: [1] | [2] | [3] | [4] | [5] | [6] | [7] | [8] | [9] | [10] | [11] | [12] | [14] | [15] | Aromatase (Homo sapiens) | [16]
